Test results taken from PubChem BioAssay (EPA / NIEHS).
Some structures have more than one record in an assay (separate samples or runs), and their calls can disagree. Active and inactive are the calls of the source. Rule for the calls: active = hit-call score of the fitted dose curve at least 0.9, where 1 is the maximum; inactive = score below 0.9.

Assay: IUF_NPC4_neurite_length_120hr: Leibniz Research Institute for Environmental Medicine (IUF) 120-hour Neuronal Morphology Assay for Neurite Length (NPC4) (AID 2284302)
Protocol: IUF_NPC2-5 is a cell-based, multiplexed assay that uses hNPC, a human primary neural progenitor cells, with measurements taken at 72 or 120 hours after chemical dosing in a 96-well plate. Human neural progenitor cells (hNPC) are generated from human fetal brain cortex at gestational week (GW) 16-19. In the neural progenitor cell migration and differentiation assay (NPC2-5), hNPCs grown as spheres are plated on an extracellular matrix and migrate and differentiate out of the sphere core. The processes radial glia migration, neuronal and oligodendrocyte migration as well as neuronal differentiation, neuronal morphology and oligodendrocyte differentiation are studied using automated phase contrast imaging and automated fluorescence imaging in combination with high content image analysis. In parallel, the cell viability is assessed using an alamar blue viability assay and the cytotoxicity using a lactate dehydrogenase dependent membrane integrity assay.IUF_NPC4_neurite_length_120hr is one of 12 assay components measured from the IUF_NPC2-5 assay. The neurite length at 120 hr is the mean length in um of all neurons (see IUF_NPC3_neuronal_differentiation_120hr) that are identified by the skeletonization algorithm in Omnisphero.Data from the IUF_NPC4_neurite_length_120hr component was analyzed at the endpoint IUF_NPC4_neurite_length_120hr in the positive analysis fitting direction relative to DMSO as the negative control and baseline of activity. Using a type of differentiation reporter, gain or loss-of-signal activity can be used to understand developmental effects.
Culture protocol: After the cell expansion period the cells are cultured for up to four weeks in which they are passaged every week as described in 3.6. Between one to three days after passaging spheres at a size of 0.3 mm are picked for the test method. For the assessment of neural progenitor cell migration and differentiation, the spheres are plated on poly-D-lysine/laminin coated 96-well flat bottom plates in differentiation medium (N2) to initiate migration and differentiation. Thereby one 0.3 mm big sphere is plated in the middle of a well. The differentiation medium consists of DMEM and Ham's F12 at a ratio of 3 to 1 supplemented with 1% N2 and 1% penicillin and streptomycin. Within 5 days NPCs radially migrate out of the sphere core and differentiate into radial glia cells (nestin positive), neurons (TUBB3 positive), oligodendrocytes (O4 positive) and astrocytes (GFAP positive). Cultivation during the test method is performed at 37C and 5% CO2 at a ph of 7.2-7.6.Exposure: 0.3 mm big hNPC are plated in the already prepared test conditions. Exposure starts at day 0 of differentiation and is continued over five days of differentiation until the experiment is terminated. Cells are fed with fresh medium at day 3 of differentiation. Therefore, half of the test condition solution (e.g. solvent control or compound dilution) is replaced by freshly prepared test condition solution.Test Method: Migration distance and cytotoxicity is determined after 72 hours based on brightfield images of each well. The assay is terminated by the assessment of cell viability and cytotoxicity as well as cell fixation after 120 h. Immunocytochemistry is performed for Hoechst positive nuclei, TUBB3 positive neurons and O4 positive oligodendrocytes. On the ICC images, migration after 120 hours, neuronal and oligodendrocyte number, neuronal morphology and neuron/oligodendrocyte specific migration is assessed. immunocytochemical staining (ICC) generates an image for each sphere. The plates are scanned using an automated high content imaging device and all nuclei and their positions are determined automatically based on their intensity and size. Images are imported to the Omnisphero software to run the image analysis that measures the following endpoints. The method is set up for 8 test conditions including 7 compound concentrations and one SC. […]

Question: Which outcome does the source give for `O=S1OCC2C(CO1)C1(Cl)C(Cl)=C(Cl)C2(Cl)C1(Cl)Cl` (centres undefined) here?
Answer: The outcome was “inactive”.

Question: For `CC[C@H](C)[C@H]1O[C@]2(C=C[C@@H]1C)C[C@@H]1C[C@@H](C/C=C(\C)[C@@H](O[C@H]3C[C@H](OC)[C@@H](O[C@H]4C[C@H](OC)[C@@H](O)[C@H](C)O4)[C@H](C)O3)[C@@H](C)/C=C/C=C3\CO[C@@H]4[C@H](O)C(C)=C[C@@H](C(=O)O1)[C@]34O)O2` (tested in a mixture with another compound), which AC50 is on record?
Answer: The AC50 was 7.61 µM (active).

Question: For `COP(=O)(OC)OC=C(Cl)Cl`, which AC50 is on record?
Answer: The AC50 was 13.5 µM (active).

Question: Which outcome does the source give for `CC(C)N(C(=O)COc1nnc(C(F)(F)F)s1)c1ccc(F)cc1` here?
Answer: Its outcome is “inactive”.

Question: What does the source list for `O=S(=O)(O)C(F)(F)C(F)(F)C(F)(F)C(F)(F)C(F)(F)C(F)(F)C(F)(F)C(F)(F)F`?
Answer: outcome: inactive; AC50: 0.362 µM (active)

Question: With `CNC(=O)CSP(=S)(OC)OC` as the molecule, how does the outcome read?
Answer: The outcome was “inactive”.

Question: With `CC1(C)C(C=C(Cl)Cl)C1C(=O)OC(C#N)c1ccc(F)c(Oc2ccccc2)c1` (centres undefined) as the molecule, how does the outcome read?
Answer: The outcome was “inactive”.

Question: With `O=C(O)COc1ccc(Cl)cc1Cl` as the molecule, how does the outcome read?
Answer: Its outcome is “inactive”.

Question: With `O=[N+]([O-])/N=C1\NCCN1Cc1ccc(Cl)nc1` as the molecule, how does the outcome read?
Answer: Its outcome is “inactive”.

Question: For `O=C(O)C(F)(F)C(F)(F)C(F)(F)C(F)(F)C(F)(F)C(F)(F)C(F)(F)F`, which outcome is on record?
Answer: The outcome was “inactive”.

Question: With `CC1(c2ccc(Oc3ccccc3)cc2)OC(=O)N(Nc2ccccc2)C1=O` (centres undefined) as the molecule, how does the outcome read?
Answer: Its outcome is “inactive”.

Question: With `COP(=S)(OC)Oc1ccc([N+](=O)[O-])cc1` as the molecule, how does the outcome read?
Answer: The outcome was “inactive”.

Question: With `CCC(C)(C)C(=O)OC1=C(c2ccc(Cl)cc2Cl)C(=O)OC12CCCCC2` as the molecule, how does the outcome read?
Answer: The outcome was “inactive”.
